Assay results as given in PubChem BioAssay (NCI).
The panel holds about 83,000 compounds, 20% with a hit somewhere; the sample as a whole holds those more often.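 In brief: 96-well plates, 48 h treatment, single concentration, percent growth endpoint.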 A number with no mark means an inactive call. Active and inactive are the calls of the source. How the source made its calls: active means growth percent below 10; inactive means the rest.

Tests used:
Experiment in all cases: NCI-60 one-dose screen, 48 h (100 = growth as untreated, 0 = no growth, -100 = all killed)
Conditions in all cases: 10 µM unless noted
SR leukemia = test system: SR leukemia
RPMI-8226 leukemia = test system: RPMI-8226 leukemia
OVCAR-8 ovarian = test system: OVCAR-8 ovarian
OVCAR-5 ovarian = test system: OVCAR-5 ovarian
OVCAR-4 ovarian = test system: OVCAR-4 ovarian
SK-OV-3 ovarian = test system: SK-OV-3 ovarian
IGROV1 ovarian = test system: IGROV1 ovarian
OVCAR-3 ovarian = test system: OVCAR-3 ovarian
HS 578T breast = test system: HS 578T breast
NCI/ADR-RES ovarian = test system: NCI/ADR-RES ovarian
T-47D breast = test system: T-47D breast
MDA-MB-435 melanoma = test system: MDA-MB-435 melanoma
SW-620 colon = test system: SW-620 colon
MCF7 breast = test system: MCF7 breast
HCT-116 colon = test system: HCT-116 colon
HCC-2998 colon = test system: HCC-2998 colon
KM12 colon = test system: KM12 colon
BT-549 breast = test system: BT-549 breast

SMILES	growth (SR leukemia)	growth (RPMI-8226 leukemia)	growth (OVCAR-8 ovarian)	growth (OVCAR-5 ovarian)	growth (OVCAR-4 ovarian)	growth (SK-OV-3 ovarian)	growth (IGROV1 ovarian)	growth (OVCAR-3 ovarian)	growth (HS 578T breast)	growth (NCI/ADR-RES ovarian)	growth (T-47D breast)	growth (MDA-MB-435 melanoma)	growth (SW-620 colon)	growth (MCF7 breast)	growth (HCT-116 colon)	growth (HCC-2998 colon)	growth (KM12 colon)	growth (BT-549 breast)
Cc1cc2c([nH]1)CSc1cc(S(=O)(=O)c3ccccc3)c(=O)[nH]c1-2	12.8% [100 µM]	21.3% [100 µM]	24.3% [100 µM]	69.9% [100 µM]	43.1% [100 µM]	22% [100 µM]	42.6% [100 µM]	-15.6% [100 µM] (active)	47.5% [100 µM]	15.7% [100 µM]	4.92% [100 µM] (active)	10.6% [100 µM]	23.8% [100 µM]	-0.665% [100 µM] (active)	1.35% [100 µM] (active)	12.4% [100 µM]	-37.2% [100 µM] (active)	–
COC(=O)/C=C1/SC(=Nc2ccc(C)cc2)N(CCc2c[nH]c3ccc(O)cc23)C1=O	-27.4% (active)	1.84% (active)	29.4%	108%	51.1%	98.4%	27.5%	32.7%	55.1%	50%	35%	14.9%	–	18.6%	16.9%	46.7%	43.6%	9.38% (active)
COc1cc(/C=C\c2cc(/C=C\c3ccc(O)c(OC)c3)n(C(=O)COc3ccc(Cl)cc3Cl)n2)ccc1O	0.0066% (active)	-6.8% (active)	6.52% (active)	56.7%	31.4%	-0.155% (active)	12.5%	14%	10.2%	21.5%	15%	-12.1% (active)	–	4.21% (active)	3.48% (active)	38.5%	9.93% (active)	1.41% (active)
Oc1c(Cl)cc(Cl)c2ccc(Cn3cc(-c4cc(C(F)(F)F)cc(C(F)(F)F)c4)nn3)nc12	-14% (active)	3.44% (active)	53.6%	95.6%	48.6%	115%	82.3%	-4.28% (active)	94.9%	97.8%	33.7%	43.5%	4.61% (active)	21.2%	1.78% (active)	101%	102%	–
O=C1/C(=C/c2ccc(Cl)cc2)COc2ccc(O)c(O)c21	15%	1.87% (active)	4.8% (active)	-22.9% (active)	27.6%	65.7%	-38% (active)	-27.2% (active)	20.4%	3.66% (active)	-14.8% (active)	1.56% (active)	-9.64% (active)	9.76% (active)	0.395% (active)	5.98% (active)	-2.9% (active)	–
Cc1nn(-c2ccccc2)c(Oc2ccccn2)c1-c1nc2ccccc2s1	33.9%	97.5%	102%	93.4%	98.7%	97.5%	90.6%	102%	110%	98.1%	88%	103%	105%	84%	91.5%	103%	87.6%	–
Cc1ccc(-c2nc(/C=C3/C(=O)Nc4ccccc43)c3ccccn23)cc1	73.4%	79.3%	82%	80.5%	115%	92.6%	22.9%	119%	85.7%	75.6%	80.7%	94.3%	64.8%	37.2%	66.8%	109%	88.4%	–
CCOC(=O)CSc1ncnc2c1c(-c1ccccc1)c(-c1ccccc1)n2-c1ccc(C)cc1	80.4%	37.8%	54.5%	93.8%	80.4%	56%	79.9%	66.4%	81.7%	98.4%	9.51% (active)	74.2%	–	52.5%	53.5%	75.8%	50.2%	61.8%
Cn1ccc2c3c(ccc21)CC3=O	108%	106%	107%	102%	119%	113%	112%	117%	121%	115%	105%	106%	108%	107%	101%	–	112%	106%
Cn1cc(-c2csc(-c3ccc(Cl)cc3)n2)c2cccnc21	0.516% [100 µM] (active)	-24.4% [100 µM] (active)	13.5% [100 µM]	-49.3% [100 µM] (active)	-28.1% [100 µM] (active)	-57.1% [100 µM] (active)	-21.5% [100 µM] (active)	-75.7% [100 µM] (active)	9.04% [100 µM] (active)	-35.5% [100 µM] (active)	-23.5% [100 µM] (active)	-6.61% [100 µM] (active)	–	-35.2% [100 µM] (active)	-62% [100 µM] (active)	-91.9% [100 µM] (active)	–	-38.1% [100 µM] (active)
Cc1ccc(-c2nn(-c3ccccc3)cc2C=C2C(=O)ON=C2C(C)C)cc1	-23.5% (active)	-23.1% (active)	59.7%	104%	85.4%	110%	54.7%	87.7%	56.4%	96.4%	78.6%	63.5%	47.2%	–	26%	68.7%	–	113%
CCC(C)N(c1ccc(Cl)cc1)c1nc(-c2ccc(Br)cc2)cs1 (configuration not stated)	83.5%	82.8%	96.7%	103%	96.5%	92.5%	82.1%	107%	91.3%	102%	78.7%	101%	95.5%	–	91%	108%	91.5%	121%
CCOC(=O)c1c(C)c2c(n1C)CSc1cc(C(=O)c3ccccc3)c(=O)[nH]c1-2	88.3% [100 µM]	82.3% [100 µM]	106% [100 µM]	95.8% [100 µM]	92.4% [100 µM]	99.4% [100 µM]	104% [100 µM]	108% [100 µM]	90.8% [100 µM]	91.6% [100 µM]	72.3% [100 µM]	84.6% [100 µM]	–	90.6% [100 µM]	85.8% [100 µM]	106% [100 µM]	97.4% [100 µM]	93.7% [100 µM]
C=CCn1c(SCC(=O)Nc2ccc(C(=O)/C=C/c3ccc(Cl)cc3)cc2)nnc1-c1cc(-c2ccc(S(N)(=O)=O)cc2)nc2ccccc12	79.5%	5.47% (active)	55.5%	96.7%	90.2%	93.7%	87.7%	82.8%	98.2%	100%	81.8%	76.1%	100%	38.6%	-31.5% (active)	101%	87.2%	–
O=S(=O)(NCCNc1cc(-c2c(-c3cccc(O)c3)nc3sccn23)ccn1)c1ccc(C(F)(F)F)cc1	19.6%	30.3%	28.4%	93.5%	22.1%	45.4%	36.4%	37.1%	42.8%	58%	-1.89% (active)	10.7%	47.3%	16.2%	26.6%	70.6%	26.7%	–
COc1ccc(C(=O)Nc2cccc(C3CC(=O)c4c(cc(OC)c(OC)c4OC)O3)c2)cc1 (configuration not stated)	13.3%	11.2%	17.7%	46%	43.5%	20.6%	36%	1.51% (active)	5.72% (active)	8.74% (active)	7.66% (active)	-47.3% (active)	27.3%	15.2%	10.9%	64.9%	13.8%	–
CCSc1nc(NC)c2cc(-c3ccc(C(F)(F)F)cc3)ccc2n1	94%	94.8%	102%	104%	96.2%	96.1%	97.2%	110%	101%	106%	91.4%	102%	105%	92.8%	96.9%	111%	103%	–
